# Measured values as given in article PMC7819943, “Rice protein-binding microarrays: a tool to detect cis-acting elements near promoter regions in rice”.
# Over roughly 35,000 sequences, “fluorescence intensity (a.u.)” has its median near 10,000; the highest 2% begin near 52,000. Shown is part of a subset that was picked to be rich in the highest values.
# Target: T1, OsWOX13 (Oryza sativa, UniProt Q5QMM3 1-267)
# T1 sequence: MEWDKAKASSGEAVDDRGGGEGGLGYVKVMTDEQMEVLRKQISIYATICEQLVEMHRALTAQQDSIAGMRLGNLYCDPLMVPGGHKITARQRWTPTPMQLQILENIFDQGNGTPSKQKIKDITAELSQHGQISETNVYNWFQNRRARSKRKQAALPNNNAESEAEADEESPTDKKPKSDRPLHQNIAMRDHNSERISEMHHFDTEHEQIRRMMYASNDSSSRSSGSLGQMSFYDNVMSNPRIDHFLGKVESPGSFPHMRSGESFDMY
# Assay: protein-binding microarray (RPBM); PBS, 2% BSA, 51.3 ng/ul salmon testes DNA, 50 uM zinc acetate, 200 nM TF, 25 C, 1 h; high values mean tight binding
# Conditions: protein: recombinant; tags: N-terminal polyhistidine and DsRed monomer fusion (pET32a); label: CyDye5-dUTP incorporated in the synthesized complementary strand; 3' TTTTT single-stranded linker to array surface; dsDNA, one strand shown
# How it was run: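 Using Ni–NTA, transcription factors fused N-terminally to polyhistidine and DsRed were purified after expression in E. coli BL21-CodonPlus. These were incubated at 200 nM with a blocked, double-stranded custom Agilent array for 1 h at 25 °C in a buffer containing 50 µM zinc acetate, and the array was washed. The binding signal is per-feature fluorescence intensity (arbitrary units) on an Axon 4000B scanner.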
row,Sequence,binding signal
1,TGCGAAATTTAGCGTGAGAAATTAAGTGATTGATTGAGAGCGGAGTCACCTAGTGCAG,26900 fluorescence intensity (a.u.)
2,TAATTAATTAATTGATTGATTGATTTGAAACTGATTAATTCGGAGTCACCTAGTGCAG,56200 fluorescence intensity (a.u.)
3,TTCTCTAGCCCTAAATATGCCGAAGAATATTCCATGTCTCCGGAGTCACCTAGTGCAG,64900 fluorescence intensity (a.u.)
4,AGAAAATTAATGTTCAACAAACTCGTCACAAATTAAGTTTCGGAGTCACCTAGTGCAG,13600 fluorescence intensity (a.u.)
5,AGACAATTCAATAATTAATCTACACTTTCCTTCCGCACCTCGGAGTCACCTAGTGCAG,5880 fluorescence intensity (a.u.)
6,GGTTGTTAGCACATGATTAATTGTATTAAAACAACTTAAACGGAGTCACCTAGTGCAG,3580 fluorescence intensity (a.u.)
7,TTATAATTGACACTACGAGAATGGGTCTTTACTGCCGGTTCGGAGTCACCTAGTGCAG,57700 fluorescence intensity (a.u.)
8,TGCCGATTGATCTTTTATCCTTTGGGGCATATGCTCGAGTCGGAGTCACCTAGTGCAG,24400 fluorescence intensity (a.u.)
9,CATAAATTTTCCGTGCCAACTTTGATCATCCGTTTTATTTCGGAGTCACCTAGTGCAG,5660 fluorescence intensity (a.u.)
10,ATAATAATTGATAGGTAACCATGATTATCGATAAAACCATCGGAGTCACCTAGTGCAG,59000 fluorescence intensity (a.u.)
11,GGAGTTGATTGATGGACCTAGAATTGGTTGAGATCCTCAGCGGAGTCACCTAGTGCAG,63700 fluorescence intensity (a.u.)
12,GTAGAGTAATTAAGTATATCCTTTTGTTCTAGTACATCGGCGGAGTCACCTAGTGCAG,4870 fluorescence intensity (a.u.)
13,AGTAATTAGTATGACCACCCTAATATACGGTAGTATGGTACGGAGTCACCTAGTGCAG,27200 fluorescence intensity (a.u.)
14,TATGATTATCACAAGTAATATATAAATTATTAGTCAAGTTCGGAGTCACCTAGTGCAG,33600 fluorescence intensity (a.u.)
15,ATTAATGAACTGTGACATTTCCTTAATTTCATTTTGCTCTCGGAGTCACCTAGTGCAG,23800 fluorescence intensity (a.u.)
16,TGGACATTGACAAAATCACAGATCCAGTAAGTACTAGTATCGGAGTCACCTAGTGCAG,3170 fluorescence intensity (a.u.)
17,TTTTGATTTGCCACATTTGCAGTGGCATGGATCCAATTAACGGAGTCACCTAGTGCAG,15000 fluorescence intensity (a.u.)
18,TTTGTGATTAAGCTCTTGGTCTCGTCTCCGCGAGCTCAGCCGGAGTCACCTAGTGCAG,5540 fluorescence intensity (a.u.)
19,AACAATTTGATCAAGAGTTGACCGAGATAATCCCACTTGCCGGAGTCACCTAGTGCAG,4370 fluorescence intensity (a.u.)
20,AACTGATATGTAGGGTATGATTGTAATGAAATTACGATTGCGGAGTCACCTAGTGCAG,10700 fluorescence intensity (a.u.)
21,CTGTAATCTTGCTGATTGAATTCTATTTTGATGTGCAGAGCGGAGTCACCTAGTGCAG,44800 fluorescence intensity (a.u.)

row,Sequence,binding signal
1,GAATGGTCCAACAAGGAGACTGAGGAATGGTCAACACATTCGGAGTCACCTAGTGCAG,59700 fluorescence intensity (a.u.)
2,CTGATTTGCAGTTCGTTCGTGCCTCTCACAATCAAACCCCCGGAGTCACCTAGTGCAG,14300 fluorescence intensity (a.u.)
3,CCATCTGATTAGAGATTTGATCCTATACCTTCCTAAACATCGGAGTCACCTAGTGCAG,40700 fluorescence intensity (a.u.)
4,TAAATTTGATTCCATTTCCGTTGCCTGTTCATTTCGTCGACGGAGTCACCTAGTGCAG,6090 fluorescence intensity (a.u.)
5,TAGAGAGATTGATATTTCATGTGCTCTAGAGATGGTTGAGCGGAGTCACCTAGTGCAG,28900 fluorescence intensity (a.u.)
6,ATTTAAATTTCCATCCTTAAATTTGAAGGTGATTTTGAGGCGGAGTCACCTAGTGCAG,21500 fluorescence intensity (a.u.)
7,AAACAAACTAACATGGATTGATTTTCTATAGGATGGAGGGCGGAGTCACCTAGTGCAG,25200 fluorescence intensity (a.u.)
8,AATCAGCTCTAAATTTAAATTGTGGCTGATAAATACGAGTCGGAGTCACCTAGTGCAG,4450 fluorescence intensity (a.u.)
9,TCCAAATCCTACAATAATTGATTGAATCAAACACAGAAAGCGGAGTCACCTAGTGCAG,41200 fluorescence intensity (a.u.)
10,AACACCATACCAAAATCCAAATATACTTATATTTTACTTACGGAGTCACCTAGTGCAG,65000 fluorescence intensity (a.u.)
11,CTAGATTGAGAGCATCTGATTCAATAATTAGACTTTCAATCGGAGTCACCTAGTGCAG,45100 fluorescence intensity (a.u.)
12,ACTATTGGAGTATGGTGCGTGATTGTCCACAATTTATTCACGGAGTCACCTAGTGCAG,3150 fluorescence intensity (a.u.)
13,TCAAATAATTTCGGTCAGAAATTTCCGAAATTTTGGTAATCGGAGTCACCTAGTGCAG,7080 fluorescence intensity (a.u.)
14,AATAATTTGCCAATACCAACATTTTACTATAAATACTTATCGGAGTCACCTAGTGCAG,5410 fluorescence intensity (a.u.)
15,TTGAGTCTAATTAGTCCATGATTAGCCATAAGTGCTACAGCGGAGTCACCTAGTGCAG,30600 fluorescence intensity (a.u.)
16,ATAAATTAATCCAGGCGTGATCTCCCGGCGCCCGCACGCGCGGAGTCACCTAGTGCAG,7300 fluorescence intensity (a.u.)
17,TTTGATTGTTTCCATTTGCAATTTCTAAATACGAACCTGCCGGAGTCACCTAGTGCAG,57500 fluorescence intensity (a.u.)
18,GCCTGCATTCATTTCCCTAATCAATCGGCTCGGATAATGTCGGAGTCACCTAGTGCAG,4450 fluorescence intensity (a.u.)
19,TTAAAATAATTGACAAGATAGATTAATATTTGGTATATCACGGAGTCACCTAGTGCAG,26400 fluorescence intensity (a.u.)
20,ACCCATCACTAATCAGTAATCACAGTATTACTATTAAATTCGGAGTCACCTAGTGCAG,9220 fluorescence intensity (a.u.)
21,AACAAGATTGTGATTCATACATCTGCATCTTATTTTGTATCGGAGTCACCTAGTGCAG,3650 fluorescence intensity (a.u.)

row,Sequence,binding signal
1,GATGATTGACTTATTATGCTATAATAATATGCTGAATGAACGGAGTCACCTAGTGCAG,40600 fluorescence intensity (a.u.)
2,TAAAATTAAATTTACAAGGGTTAATTCGCGAGTAATAACGCGGAGTCACCTAGTGCAG,12300 fluorescence intensity (a.u.)
3,ATATGATAATAATTATTTAAAGAAATAAATTTATTTTGGACGGAGTCACCTAGTGCAG,28700 fluorescence intensity (a.u.)
4,GGAGATTGACACGTTGGTCTACGTGCCTATGCGTGTGTTCCGGAGTCACCTAGTGCAG,55600 fluorescence intensity (a.u.)
5,TATTCAAATCATTTAAGTAATTATTTATTCTTTTCATATCCGGAGTCACCTAGTGCAG,10000 fluorescence intensity (a.u.)
6,AGAATTGATTAGCTCTTGTTTCTATCATGTTAAACACATTCGGAGTCACCTAGTGCAG,33000 fluorescence intensity (a.u.)
7,CCCAATTGGTGATTAGATAATCCTGTCACTTTCTTCAAGTCGGAGTCACCTAGTGCAG,54100 fluorescence intensity (a.u.)
8,ATGATTGCCGTATGATATGTGATACGAAAGAGTTGGGGATCGGAGTCACCTAGTGCAG,32700 fluorescence intensity (a.u.)
9,AATAAAACTTACATGAGTTAATTGAGTGAGAAATTAATTCCGGAGTCACCTAGTGCAG,4550 fluorescence intensity (a.u.)
10,CACAATCACGAATTGAAGAAAGTCCTTCATTTCACATCAACGGAGTCACCTAGTGCAG,3660 fluorescence intensity (a.u.)
11,AATAGATAGATTGATACCACCACTTAACTATACTAATGCTCGGAGTCACCTAGTGCAG,63700 fluorescence intensity (a.u.)
12,GATTTAAATTAGATGGAAGGTTGAGAATTAAGCTGATCCTCGGAGTCACCTAGTGCAG,13600 fluorescence intensity (a.u.)
13,TGCTAATAAATCTTGATTTGTTTCACATAGAAGCTGCATCCGGAGTCACCTAGTGCAG,26400 fluorescence intensity (a.u.)
14,ATTGATTGACCGAGCGCACTACTCTTTATCTTTTCGATTGCGGAGTCACCTAGTGCAG,64900 fluorescence intensity (a.u.)
15,CAGATAATTAGCTACCTGTTTAATAGATCATCTTGATCATCGGAGTCACCTAGTGCAG,53400 fluorescence intensity (a.u.)
16,GTGATTTTGTTAAACTTAGGCTGCTTGTTTCATCAATTGCCGGAGTCACCTAGTGCAG,3740 fluorescence intensity (a.u.)
17,CAAATGATGGAGGTTTCAAATTATACTGTACTTCAGCCATCGGAGTCACCTAGTGCAG,7400 fluorescence intensity (a.u.)
18,GGAGAGCAATCAAGCGAAATTGACACGTGTCACGGCAGTGCGGAGTCACCTAGTGCAG,30300 fluorescence intensity (a.u.)
19,ATCAAATCAATAATTGAATATATTTTCATAATAAATTTGTCGGAGTCACCTAGTGCAG,29400 fluorescence intensity (a.u.)
20,AATTAATTGTCTGATCAGTGATCTTTATTAACTGTCGACGCGGAGTCACCTAGTGCAG,28400 fluorescence intensity (a.u.)
21,AGAGTTGTAATTAACCTTTTCAGGTTGTATTGACTGCAAGCGGAGTCACCTAGTGCAG,3760 fluorescence intensity (a.u.)
